# Test results reported in PubChem BioAssay (NCATS).
# “And” between values parts separate entries of the source, which are not always exact repeats. Equal values may be shown once. Records with an inconclusive call do not appear. For part of these data: Entries with a potency or affinity are not part of this list. The source made the active and inactive calls.
# Assays:
# [1] = Ebola virus entry assay, green fluorescence channel
# [2] = Ebola virus entry assay, blue channel fluorescence
# [3] = Ebola virus entry assay, green fluorescence channel; remark: listed apart in the source
# [4] = Ebola virus entry assay, ratio channel readout
# [5] = Ebola virus entry assay, blue channel fluorescence; remark: listed apart in the source
# [6] = Ebola virus entry assay, ratio channel
# [7] = Ebola virus entry assay, green channel fluorescence
# [8] = Ebola virus entry assay, reporter ratio channel; AC50: Channel type: primary unless noted; outcome: Channel type: primary unless noted
# [9] = Ebola virus entry reporter assay, green channel fluorescence
# [10] = Ebola virus entry assay, blue channel fluorescence; remark: listed apart in the source
# [11] = Ebola virus entry assay, blue channel (ratio component)
# [12] = qHTS assay for cell viability of HEK293 cells (AID 743288; active = well fitted cell-killing curve with a large enough effect; also: % is scaled to controls: 0 for no effect and ±100 for the full control effect; nearly all actives have a fitted effect of over 50% in size); conditions: ATP luminescence (CellTiter-Glo), 18 h; max response: stronger effect = lower value
# Summary of the method: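 HEK293 parental, 2,000 cells/well; ≥5 h pre-incubation 37 C; pintool compound addition; 18 h, 37 C; CellTiter-Glo 30 min RT; luminescence read.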
# [13] = qHTS assay for cell viability of the p53RE-bla HCT-116 cell line (AID 743292; active = well fitted cell-killing curve with a large enough effect; also: potency is read from the fitted curve at half-maximal effect; nearly all actives have a fitted effect of over 55% in size); conditions: p53RE-bla HCT-116 viability, ATP luminescence, 16 h; series mostly up to 95 µM
# Summary of the method: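 HCT-116 p53RE-bla cells seeded 4,000/well; 5 h at 37 C; compound (DMSO) added; 16 h at 37 C; CellTiter-Glo added, 30 min RT; luminescence read.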
# [14] = qHTS profiling of the MIPE4 collection as inhibitors of Plasmodium falciparum (3D7) proliferation (AID 743344);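 also: scaled between DMSO vehicle wells and 0.29 µM artemisinin as full inhibition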; conditions: P. falciparum 3D7 in erythrocytes, SYBR Green DNA fluorescence, 72 h; at 28.5 µM (top of the series) unless noted
# Summary of the method: (§1)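 Erythrocytes infected with P. falciparum (0.3% parasitemia, 2.5% hematocrit) incubated with compounds 72 h at 37 C, 5% CO2. Lysis with saponin/Triton buffer containing SYBR Green I, overnight at room temperature in the dark; DNA fluorescence (485/535 nm) normalised to 0.29 uM artemisinin and DMSO.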
# [15] = qHTS profiling of the MIPE4 collection as inhibitors of Plasmodium falciparum (DD2) proliferation (AID 743345); conditions: P. falciparum Dd2 in erythrocytes, SYBR Green DNA, 72 h; at 28.5 µM (top of the series) unless noted
# Summary of the method: as §1
# [16] = qHTS profiling of the MIPE4 collection as inhibitors of Plasmodium falciparum (DD2) proliferation (Rep 2) (AID 743346); conditions: P. falciparum Dd2 in erythrocytes, SYBR Green DNA, 72 h; at 28.5 µM (top of the series) unless noted
# Summary of the method: as §1
# [17] = qHTS profiling of the MIPE4 collection as inhibitors of Plasmodium falciparum (HB3) proliferation (AID 743347);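 also: plate controls were DMSO vehicle wells for no effect and artemisinin wells for full effect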; conditions: P. falciparum HB3 in erythrocytes, SYBR Green DNA, 72 h; at 28.5 µM (top of the series) unless noted
# Summary of the method: as §1
# For efficacy in this document: 0% is about no effect.
structure (smiles),measurement,setting,value
CNC1(C)C2CCC(C2)C1(C)C (centres undefined),efficacy,[1],20.8% (inactive)
same,outcome,[2],inactive
same,outcome,[3],inactive
same,outcome,[4],inactive
same,AC50,[5],39.8 µM (active)
same,outcome,[6],inactive
same,outcome,[7],inactive
same,AC50,[8],35.5 µM (active)
same,outcome,[9],inactive
COCCCC/C(=N\OCCN)c1ccc(C(F)(F)F)cc1,efficacy,[1],124% (inactive)
same,outcome,[2],inactive
same,outcome,[3],inactive
same,outcome,[4],inactive
same,AC50,[5],15.8 µM (active)
same,AC50,[6],14.1 µM (active)
same,AC50,[8],14.1 µM (active)
CC#C[C@]1(O)CC[C@H]2[C@@H]3CCC4=CC(=O)CCC4=C3[C@@H](c3ccc(N(C)C)cc3)C[C@@]21C,efficacy,[1],23.8% (inactive)
same,outcome,[2],inactive
same,outcome,[3],inactive
same,outcome,[4],inactive
same,outcome,[5],inactive
same,outcome,[6],inactive
same,outcome,[10],inactive
same,outcome,[8],inactive
CN(Cc1cnc2nc(N)nc(N)c2n1)c1ccc(C(=O)N[C@@H](CCC(=O)O)C(=O)O)cc1,efficacy,[1],38.5% (inactive)
same,outcome,[2],inactive
same,outcome,[3],inactive
same,outcome,[4],inactive
same,outcome,[5],inactive
same,outcome,[6],inactive
same,outcome,[10],inactive
same,outcome,[8],inactive
CN(C)CCC=C1c2ccccc2C=Cc2ccccc21,efficacy,[1],108% (inactive)
same,outcome,[2],inactive
same,outcome,[3],inactive
same,outcome,[4],inactive
same,AC50,[5],11.2 µM (active)
same,AC50,[6],10 µM (active)
same,AC50,[8],10 µM (active)
CN(C)c1ccc(O)c2c1C[C@H]1C[C@H]3[C@H](N(C)C)C(=O)C(C(N)=O)=C(O)[C@@]3(O)C(=O)C1=C2O,efficacy,[1],116% (inactive)
same,outcome,[2],inactive
same,outcome,[3],inactive
same,outcome,[4],inactive
same,outcome,[5],inactive
same,outcome,[6],inactive
same,outcome,[10],inactive
same,outcome,[8],inactive
same,outcome,[11],inactive
C[C@]12C/C(=C/O)C(=O)C[C@@H]1CC[C@@H]1[C@@H]2CC[C@@]2(C)[C@H]1CC[C@]2(C)O,max response,[12],-10.8% (inactive) and -7.35% (inactive)
same,Potency,[13],50.1 µM (active)
same,efficacy,[1],90.8% (inactive)
same,outcome,[2],inactive
same,outcome,[3],inactive
same,outcome,[4],inactive
same,outcome,[5],inactive
same,AC50,[6],14.1 µM (active)
same,outcome,[10],inactive
same,AC50,[8],14.1 µM (active)
same,outcome,[11],inactive
same,outcome,[9],inactive
CNC(=O)c1cc(Oc2ccc(NC(=O)Nc3ccc(Cl)c(C(F)(F)F)c3)cc2)ccn1,efficacy,[1],20.4% (inactive)
same,outcome,[2],inactive
same,outcome,[3],inactive
same,outcome,[4],inactive
same,AC50,[5],39.8 µM (active)
same,outcome,[6],inactive
same,outcome,[7],inactive
same,AC50,[8],35.5 µM (active)
same,outcome,[9],inactive
CC(C)(C)NC(=O)[C@H]1CC[C@H]2[C@@H]3CC[C@H]4NC(=O)C=C[C@]4(C)[C@H]3CC[C@]12C,efficacy,[1],71.8% (inactive)
same,outcome,[2],inactive
same,outcome,[3],inactive
same,outcome,[4],inactive
same,outcome,[5],inactive
same,outcome,[6],inactive
same,outcome,[10],inactive
same,outcome,[8],inactive
same,outcome,[11],inactive
CO[C@H]1C=CO[C@@]2(C)Oc3c(C)c(O)c4c(O)c(c(/C=N/N5CCN(C)CC5)c(O)c4c3C2=O)NC(=O)/C(C)=C\C=C[C@H](C)[C@H](O)[C@@H](C)[C@@H](O)[C@@H](C)[C@H](OC(C)=O)[C@@H]1C,efficacy,[1],60.3% (inactive)
same,outcome,[2],inactive
same,outcome,[3],inactive
same,outcome,[4],inactive
same,outcome,[5],inactive
same,outcome,[6],inactive
same,outcome,[10],inactive
same,outcome,[8],inactive
same,outcome,[11],inactive
same,outcome,[9],inactive
Cc1nc2n(c(=O)c1CCN1CCC(c3noc4cc(F)ccc34)CC1)CCCC2,"parasite growth, % of DMSO control",[14],38.3%
same,"parasite growth remaining, % of DMSO control (lower = more inhibition)",[15],70.5%
same,"parasite growth, % of control (lower = inhibition)",[16],48.7%
same,"growth, % of control",[17],60.5%
same,efficacy,[1],54.5% (inactive)
same,outcome,[2],inactive
same,outcome,[3],inactive
same,outcome,[4],inactive
same,outcome,[5],inactive
same,outcome,[6],inactive
same,outcome,[10],inactive
same,outcome,[8],inactive
same,outcome,[11],inactive
CN(C)[C@@H]1C(=O)C(C(N)=O)=C(O)[C@@]2(O)C(=O)C3=C(O)c4c(O)ccc(Cl)c4[C@@H](O)[C@H]3C[C@@H]12,efficacy,[1],117% (inactive)
same,outcome,[2],inactive
same,outcome,[3],inactive
same,outcome,[4],inactive
same,outcome,[5],inactive
same,AC50,[6],28.2 µM (active)
same,outcome,[10],inactive
same,AC50,[8],28.2 µM (active)
same,outcome,[11],inactive
CC(=O)Oc1cc2c(s1)CCN(C(C(=O)C1CC1)c1ccccc1F)C2 (centres undefined),efficacy,[1],43.8% (inactive)
same,outcome,[2],inactive
same,outcome,[3],inactive
same,outcome,[4],inactive
same,outcome,[5],inactive
same,outcome,[6],inactive
same,outcome,[10],inactive
same,outcome,[8],inactive
same,outcome,[11],inactive
CN(C)CCOC(c1ccc(Cl)cc1)c1ccccn1 (centres undefined),efficacy,[1],34.3% (inactive)
same,outcome,[2],inactive
same,outcome,[3],inactive
same,outcome,[4],inactive
same,AC50,[5],22.4 µM (active)
same,outcome,[6],inactive
same,outcome,[10],inactive
same,AC50,[8],39.8 µM (active)
same,outcome,[9],inactive
CCc1ccc(CCOc2ccc(CC3SC(=O)NC3=O)cc2)nc1 (centres undefined),efficacy,[1],52.6% (inactive)
same,outcome,[2],inactive
same,outcome,[3],inactive
same,outcome,[4],inactive
same,outcome,[5],inactive
same,outcome,[6],inactive
same,outcome,[10],inactive
same,outcome,[8],inactive
same,outcome,[9],inactive
CC(C)C[C@H](NC(=O)[C@H](Cc1ccccc1)NC(=O)c1cnccn1)B(O)O,efficacy,[1],-28.6% (inactive)
same,outcome,[2],inactive
same,outcome,[3],inactive
same,outcome,[4],inactive
same,AC50,[5],0.0794 µM (active)
same,AC50,[6],1.26 µM (active)
same,outcome,[10],inactive
same,AC50,[8],1.26 µM (active)
same,outcome,[9],inactive
Cc1cc2c(s1)Nc1ccccc1N=C2N1CCN(C)CC1,"parasite growth, % of DMSO control",[14],97.1%
same,"parasite growth remaining, % of DMSO control (lower = more inhibition)",[15],94.5%
same,"parasite growth, % of control (lower = inhibition)",[16],49.7%
same,"growth, % of control",[17],101%
same,efficacy,[1],36% (inactive)
same,outcome,[2],inactive
same,outcome,[3],inactive
same,outcome,[4],inactive
same,outcome,[5],inactive
same,outcome,[6],inactive
same,outcome,[10],inactive
same,AC50,[8],39.8 µM (active)
same,outcome,[11],inactive
